Measured potencies and affinities stand elsewhere.

40 compounds from ChEMBL document CHEMBL3988442, “University of Dundee, Small-Polar-MMV Screening Library” (2021) can be followed below.

In this experiment the target is T1, Ubiquitin-activating enzyme e1, putative (Leishmania donovani (strain BPK282A1)) (UniProt E9BSI1).
T1 sequence (whole entry): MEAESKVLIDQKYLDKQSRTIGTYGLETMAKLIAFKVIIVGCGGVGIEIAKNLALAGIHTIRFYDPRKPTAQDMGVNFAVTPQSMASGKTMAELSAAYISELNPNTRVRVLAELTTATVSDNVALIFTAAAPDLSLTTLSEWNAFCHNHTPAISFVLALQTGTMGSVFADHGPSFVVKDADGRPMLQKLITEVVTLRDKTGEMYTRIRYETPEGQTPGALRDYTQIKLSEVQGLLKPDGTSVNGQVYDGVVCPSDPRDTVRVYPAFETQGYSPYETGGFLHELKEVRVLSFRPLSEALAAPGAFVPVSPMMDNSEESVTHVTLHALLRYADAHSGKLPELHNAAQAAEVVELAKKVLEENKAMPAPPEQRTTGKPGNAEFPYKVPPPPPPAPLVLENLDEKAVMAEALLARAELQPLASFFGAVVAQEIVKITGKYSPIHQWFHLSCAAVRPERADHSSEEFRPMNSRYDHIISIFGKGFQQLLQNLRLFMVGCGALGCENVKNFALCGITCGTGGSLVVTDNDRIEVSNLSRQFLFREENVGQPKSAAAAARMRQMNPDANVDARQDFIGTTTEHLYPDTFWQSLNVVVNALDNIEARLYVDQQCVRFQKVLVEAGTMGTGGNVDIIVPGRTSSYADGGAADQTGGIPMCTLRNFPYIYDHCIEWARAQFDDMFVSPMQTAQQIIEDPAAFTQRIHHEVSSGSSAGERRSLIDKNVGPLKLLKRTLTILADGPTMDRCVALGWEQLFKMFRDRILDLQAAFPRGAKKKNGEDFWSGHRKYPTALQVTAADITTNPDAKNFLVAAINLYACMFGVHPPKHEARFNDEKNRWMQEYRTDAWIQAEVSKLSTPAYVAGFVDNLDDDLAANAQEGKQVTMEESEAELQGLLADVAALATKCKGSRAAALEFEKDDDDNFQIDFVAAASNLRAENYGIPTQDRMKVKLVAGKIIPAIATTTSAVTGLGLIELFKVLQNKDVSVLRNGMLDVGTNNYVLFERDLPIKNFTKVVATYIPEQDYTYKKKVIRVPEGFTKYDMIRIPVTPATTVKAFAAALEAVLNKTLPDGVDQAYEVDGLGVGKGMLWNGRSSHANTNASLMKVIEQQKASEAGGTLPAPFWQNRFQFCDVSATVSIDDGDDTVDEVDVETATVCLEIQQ
The experiment is described as follows: Leishmania donovani Ubiquitin Activating Enzyme (LdE1). Set-up: scale not given: direction of the effect not stated beside the values. To be noted: 30 µM. It counts as functional.
On to `Cc1ccc2c(c1)CN(C(=O)C1CCCCC1)C(CN(C)C)CO2` (stereo not given), for which the Percent Effect was found to be 12.2%.

For `O=C(O)c1cc2c(nc1O)CC(c1cccs1)CC2=O` (stereo not given), the Percent Effect amounted to 17.3%.

As to `Cc1nc(N2CCCC2)nc2c1CCN(C(=O)C1CCCC1)CC2`, the Percent Effect amounted to 4%.

As to `Cc1ccc(CC(=O)NCCCNS(C)(=O)=O)cc1`, the Percent Effect turned out to be 13.9%.

Regarding `CSCC(CCO)NC(=O)Nc1cc(C)ccc1C` (stereo not given), the Percent Effect worked out at 2.74%.

Take `COC(=O)c1sccc1S(=O)(=O)N1CCC(Oc2ncccc2Cl)CC1`: the Percent Effect was -8.22%.

On to `Cc1cc(-c2cnn(CCNC(=O)C3CCCO3)c2C2CC2)on1` (stereo not given), for which the Percent Effect was determined as 4.05%.

Consider `Cc1ccc(NS(=O)(=O)CC2=NC(=O)n3cccc3C2=O)cc1`, for which the Percent Effect is -4%.

Regarding `CCS(=O)(=O)N1CCc2ccc(NC(=O)Nc3ccc(F)cc3F)cc21`, the Percent Effect was determined as 7.79%.

In the case of `Cc1csc(C2CCCN(C(=O)c3cnc[nH]3)C2)n1` (stereo not given), the Percent Effect is 10.8%.

Take `O=C(c1ccc[nH]1)N1CCc2c(COCC3CC3)cncc2C1`: the Percent Effect was 13.5%.

In the case of `CC(C)c1nn(C)c(N(C)C)c1CNCc1ccccc1CN(C)C`, the Percent Effect is 10.5%.

For `c1ccc(-c2noc(CN3CCC(c4ccn[nH]4)CC3)n2)cc1`, the Percent Effect was -8.11%.

As for `Cc1ccc(C)c(NC(=O)N(C)Cc2cnn(C)c2)c1`, the Percent Effect came out at 21.6%.

Turning to `COc1ccc(CN(Cc2cncn2C)CC2CCCO2)cc1OC` (stereo not given), the Percent Effect was 12.2%.

On to `CN(C)C(=O)CC1CC2(CCN(C(=O)N(C)C)CC2)Oc2ccccc21` (stereo not given), for which the Percent Effect worked out at 8.11%.

With `Cc1noc(C)c1C(=O)NCC(C)N(C)C` (stereo not given), the Percent Effect stood at 16.2%.

With `COc1ccc2c(c1)CC(NC(=O)NCc1cccs1)CO2` (stereo not given), the Percent Effect was 7.79%.

Consider `Cc1cc(C)n(CC2CCCN2C(=O)c2ccc3c(c2)nnn3C)n1` (stereo not given), for which the Percent Effect was found to be 8.22%.

`O=C1[C@@H]2CCN(Cc3ccoc3)C[C@@H]2OCCN1Cc1cccnc1`: the Percent Effect was 13.3%.

With `CCc1nnc(CN(C)c2nc(C(C)C)nc3c2cnn3C)o1`, the Percent Effect came to 4.17%.

Turning to `CCOC(=O)NC(CNC(=O)CCc1ccccn1)CC(C)C` (stereo not given), the Percent Effect was 0%.

As to `CC(C)c1nn(C)c(N(C)C)c1CNCCC(=O)NC1CCCC1`, the Percent Effect was determined as 21.1%.

In the case of `Cc1cnn(CC2CCCN2C(=O)c2cnc3n[nH]c(C)c3c2)c1` (stereo not given), the Percent Effect was 16.5%.

`O=C(c1ccnnc1)N1C[C@H]2CCC[C@@]2(COCC2CCOCC2)C1`: the Percent Effect was -16.2%.

Regarding `Cc1nccn1CC1CCCN1S(=O)(=O)Cc1ccccc1` (stereo not given), the Percent Effect amounted to 5.06%.

In the case of `CC(C)c1n[nH]c(C2CN(C(=O)CCn3ccccc3=O)CCO2)n1` (stereo not given), the Percent Effect is 1.27%.

With `Cc1ccc(C(NC(=O)CC2CCN(C(C)C)CC2)C(=O)O)cc1` (stereo not given), the Percent Effect amounted to 2.7%.

For the compound `c1ccc(-c2nnn3c2COC(CNCC2CCOCC2)C3)cc1` (stereo not given), the Percent Effect is 8%.

On to `O=C(c1cncc(N2CCC3(CCNCC3)CC2)n1)N1CCCC1`, for which the Percent Effect worked out at 18.7%.

Turning to `Cc1cc(NC(=O)NCCc2cccs2)n(C)n1`, the Percent Effect was 4.17%.

For the compound `Cc1nc(-c2ccco2)ccc1C(=O)N1CCCC1Cn1cccn1` (stereo not given), the Percent Effect is 1.27%.

With `CCOCC1CN(C(=O)CS(C)(=O)=O)Cc2cnn(C)c21` (stereo not given), the Percent Effect came to 2.67%.

For the compound `O=C1CC(c2ccccc2F)c2c(n3ccsc3nc2=O)N1` (stereo not given), the Percent Effect worked out at 9.33%.

As for `O=C(c1cccnc1-n1cccn1)N1CCN(CC2CC2)CC1`, the Percent Effect is 5.41%.

On to `COc1cc(C(=O)N(Cc2cnn(C)c2)C(C)C)ccc1OCC(N)=O`, for which the Percent Effect was 18.4%.

In the case of `Cc1nn(C)c(C)c1C1CCCN1CC(=O)NC(C1CC1)C1CC1` (stereo not given), the Percent Effect was 10.8%.

Consider `Cc1nc(C2CCCN(C(=O)c3cccc4c3OCO4)C2)no1` (stereo not given), for which the Percent Effect turned out to be 11.4%.

As for `COCCNC(=O)C(C)n1cc(Br)cn1` (stereo not given), the Percent Effect turned out to be 5.2%.

In the case of `Cc1nc(CN2CCOC(c3nc(C(C)C)n[nH]3)C2)oc1C` (stereo not given), the Percent Effect stood at 5.06%.
